Screens as filed in PubChem.
Hits are enriched below; roughly 9% of the tested compounds scored in any of these assays.
JMJD2A Tudor: blocks the human JMJD2A Tudor domain | O75164 | AlphaScreen JMJD2A-Tudor / H3K4me3 peptide binding | Potency, µM (doses to about 114 µM), most hits filed as inhibitors | actives 4.4% (n = 390,000) | AID 504339; further: nearly all actives have a fitted effect of over 50% in size
12-LOX inh: blocks human arachidonate 12S-lipoxygenase; P18054; purified 12hLO, xylenol orange hydroperoxide absorbance; Potency, µM (top dose mostly 108 µM), usual class: inhibitors; actives 1.1% (n = 580,000); AID 1671190
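Hydroperoxide product was detected by ferrous iron/xylenol orange as the 573 to 405 nm absorbance ratio. Arachidonic acid at 40 uM (final) was turned over for 30 min at room temperature by 150 nM human 12hLO, pH 7.0 Hepes buffer, after 15 min compound preincubation.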
PLK1 PBD inh: PLK1 (human) polo-box domain binding inhibition | Potency, µM, usual class: inhibitors | actives 2.8% (n = 360,000) | P53350 | Plk1 PBD binding of FITC phosphopeptide, fluorescence polarization; further: series mostly up to about 57 µM; nearly all actives have a fitted effect of over 65% in size
BAZ2B inh: inhibitors of human BAZ2B bromodomain; actives 4.4% (n = 360,000); Potency, µM (top dose mostly 114 µM), hits mostly inhibitors; AlphaScreen BAZ2B-H3K14Ac peptide displacement; AID 504333; further: nearly all actives have a fitted effect of over 60% in size
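AlphaScreen luminescence quantifies BAZ2B engagement of H3K14Ac peptide; the protein and biotinylated peptide are both at 50 nM final, buffer PBS pH 7.4 with 0.01% Tween-20, all steps at room temperature.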
HP1b chromo inh: HP1-beta chromodomain-methylated histone interaction inhibition; P83916; AlphaScreen HP1-beta / biotin-H3K9me3 peptide binding; Potency, µM (highest dose often 114 µM), usual class: inhibitors; actives 0.56% (n = 390,000); AID 540317; further: nearly all actives have a fitted effect of over 70% in size
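HP1-beta protein (50 nM final) preincubated 30 min at room temperature with biotinylated H3(1-18)K9me3 peptide (50 nM) in PBS pH 7.4, 0.01% Tween-20, then compound added for 30 min. AlphaScreen streptavidin donor/nickel chelate acceptor beads (10 ug/mL final), 30 min dark, luminescence read.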
G9a block: inhibitors of human histone lysine methyltransferase G9a. AID 504332. actives 8.8% (n = 350,000). Potency, µM (titrated, usually from 102 µM), actives largely listed as inhibitors. G9a H3K9 monomethylation, AlphaScreen, 2 h. Q96KQ7; further: nearly all actives have a fitted effect of over 75% in size
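G9a (20 nM) preincubated 15 min RT with compounds, then 500 nM biotinylated H3K9 peptide and 20 uM SAM added; 2 h RT reaction. Monomethyl-H3K9 product detected by AlphaScreen with anti-H3K9me1 antibody, streptavidin donor and anti-rabbit IgG acceptor beads.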
Hits are given with their value; ! = not confirmed by another sample; [ ] = dose if it differs, or a comment. The call rests on the fitted dose curve; in most records, active means well fitted curve in the direction sought with a large enough effect; inconclusive means small, poorly fitted or top-dose-only effect, or another doubt; inactive means no such curve, though single readings can be large; an effect the other way counts as inactive or inconclusive.

Results for CS(=O)(=O)Nc1nnc(C2CCCC2)s1 ?
JMJD2A Tudor: inactive; 12-LOX inh: inconclusive; PLK1 PBD inh: 19µM; BAZ2B inh: inactive; HP1b chromo inh: inactive; G9a block: 50µM

Results for NC(=O)CC(NC(=O)c1ccccc1)c1ccc(NCCN2CCOCC2)c([N+](=O)[O-])c1 (configuration not stated) ?
JMJD2A Tudor: inactive; 12-LOX inh: inactive; PLK1 PBD inh: inactive; BAZ2B inh: inactive; HP1b chromo inh: inactive; G9a block: 71µM

Results for O=[N+]([O-])c1ccccc1N=Nc1ccc(O)cc1O ?
JMJD2A Tudor: 56.2µM; 12-LOX inh: inconclusive; PLK1 PBD inh: inactive; HP1b chromo inh: inconclusive

How did COc1ccc(/C=C(\NC(=O)c2ccc([N+](=O)[O-])cc2)C(=O)NCCCn2ccnc2)cc1 do in these assays?
JMJD2A Tudor: inactive; 12-LOX inh: inactive; PLK1 PBD inh: inactive; BAZ2B inh: inconclusive; HP1b chromo inh: inactive; G9a block: inactive

How did COc1ccc([C@H]2C[C@@H](O)[C@@H](O)[C@@H]2NC(=O)c2cc(C)on2)cc1 do in these assays?
12-LOX inh: inactive

What do the screens show for `Nc1ccc(N2CCCCCC2)cc1`?
BAZ2B inh: 32µM; G9a block: 3.5µM

How did c1ccc2[nH]c(-c3ccnc4ccccc34)nc2c1 do in these assays?
JMJD2A Tudor: inactive; 12-LOX inh: inconclusive; PLK1 PBD inh: inactive; BAZ2B inh: inconclusive; HP1b chromo inh: inactive; G9a block: 8.9µM!

How did COC(=O)c1ccc(C(=O)N(Cc2ccccc2)c2ccccc2)cc1 do in these assays?
JMJD2A Tudor: inactive; 12-LOX inh: inactive; PLK1 PBD inh: inactive; BAZ2B inh: inactive; HP1b chromo inh: inactive; G9a block: inactive

Results for CCN(CC)C(=S)NC(=O)Cc1ccccc1 ?
JMJD2A Tudor: inactive; 12-LOX inh: inactive; PLK1 PBD inh: inactive; BAZ2B inh: inactive; HP1b chromo inh: inactive; G9a block: inactive

What do the screens show for `O=C1/C(=C/c2ccccn2)SC(=S)N1Nc1ncc(C(F)(F)F)cc1Cl`?
JMJD2A Tudor: 50µM; 12-LOX inh: inconclusive; PLK1 PBD inh: inconclusive; HP1b chromo inh: inconclusive

What do the screens show for `CCCCn1c(N)c(N(CC)C(=O)CSCc2ccc(C)cc2)c(=O)[nH]c1=O`?
JMJD2A Tudor: inactive; 12-LOX inh: inconclusive; PLK1 PBD inh: inactive; BAZ2B inh: inactive; HP1b chromo inh: inactive

What do the screens show for `O=C1c2ccccc2NC(c2ccc(-c3ccccc3F)o2)N1O` (configuration not stated)?
JMJD2A Tudor: inactive; 12-LOX inh: inconclusive; BAZ2B inh: inactive; HP1b chromo inh: inactive; G9a block: inactive[0.501 µM]

How did O=S1(=O)CCC(N=Cc2cc(Br)ccc2O)C1 (configuration not stated) do in these assays?
JMJD2A Tudor: inactive; 12-LOX inh: 28µM; PLK1 PBD inh: inactive; BAZ2B inh: inactive; HP1b chromo inh: inactive; G9a block: inactive[12.7 µM]

How did CSc1nc(NS(=O)(=O)c2cc(Br)ccc2Br)cc(=O)[nH]1 do in these assays?
JMJD2A Tudor: inactive; 12-LOX inh: inconclusive; PLK1 PBD inh: inactive; BAZ2B inh: inactive; HP1b chromo inh: inactive; G9a block: 56.2µM

How did COc1ccc2[nH]c3c(=O)n(CCCCC(=O)N4CCCC4)c(=S)[nH]c3c2c1 do in these assays?
JMJD2A Tudor: 3.5µM; 12-LOX inh: inactive; PLK1 PBD inh: inactive; BAZ2B inh: inactive; HP1b chromo inh: inactive; G9a block: 2.2µM

What do the screens show for `COc1ccc(NC(=O)CN2C(=O)S/C(=C/c3cccn3-c3ccc(C(=O)O)cc3)C2=O)cc1`?
12-LOX inh: inactive; BAZ2B inh: 17.8µM; G9a block: 22.4µM
